Reference: the supplement of paper PMC12645437, “Orthogonal IMiD-Degron Pairs Induce Selective Protein Degradation in Cells” (ACS Chemical Biology, 2025)
Whole data set: some 8,300 sequences, median “log2 fold change of degron read counts, EGFP-low vs EGFP+ sorted cells (limma voom), compound-induced degradation” near -1.1, cut for the highest 2% near 3.2. For the sample, the highest values were picked, then their nearest neighbours and some sequences at random.

T1: CRBN, Q96SW2
T1 chain: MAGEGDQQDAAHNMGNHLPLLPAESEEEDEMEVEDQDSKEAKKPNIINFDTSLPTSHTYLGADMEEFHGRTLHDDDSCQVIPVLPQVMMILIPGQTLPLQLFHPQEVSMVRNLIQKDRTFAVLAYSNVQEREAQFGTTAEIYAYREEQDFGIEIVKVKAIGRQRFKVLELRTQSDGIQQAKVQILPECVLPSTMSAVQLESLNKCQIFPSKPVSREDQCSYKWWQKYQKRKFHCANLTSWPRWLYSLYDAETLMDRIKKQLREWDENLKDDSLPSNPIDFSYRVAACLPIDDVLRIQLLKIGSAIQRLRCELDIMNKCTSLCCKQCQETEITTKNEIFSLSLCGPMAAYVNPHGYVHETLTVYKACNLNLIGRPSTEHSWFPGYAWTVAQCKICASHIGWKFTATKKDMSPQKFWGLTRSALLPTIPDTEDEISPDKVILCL


Molecular target: T1, CRBN, Q96SW2
Experiment: log2 fold change of degron read counts, EGFP-low vs EGFP+ sorted cells (limma voom), compound-induced degradation; higher = more compound-induced degradation of the degron-EGFP fusion; degrons are variants of IKZF1/3 zinc finger 2; compound dose not given here
Conditions: Jurkat, 18 h
[1] = compound: compound 19 (5-tert-butyl-thalidomide)
[2] = compound: compound 22 (5-morpholino-thalidomide)
[3] = compound: compound 33 (diphenyl IMiD analogue)
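Further: pooled lentiviral library of zinc finger degron-EGFP fusions in mCherry-positive Jurkat cells, FACS-sorted after compound exposure, with degron abundance counted by next-generation sequencing.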

Sequence	log2 fold change of degron read counts [1]	log2 fold change of degron read counts [2]	log2 fold change of degron read counts [3]	log2 fold change of degron read counts (compound: thalidomide)
FWCPICGHYFTQKGNLLRHIKL [46F_47W_49P_50I_52G_53H_54Y_55F_67L_, Q9UKT9]	-0.542	-0.321	-0.506	-0.28
FKCNVCGAEFTQKGNLLRHIKL [46F_47K_49N_50V_52G_53A_54E_55F_67L_, Q9UKT9]	-3.18	-3.1	-3.12	-2.1
FHCPICGATFTQKGNLLRHIKL [46F_47H_49P_50I_52G_53A_54T_55F_67L_, Q9UKT9]	1.64	1.89	1.62	0.481
FMCEVCGAPFTQKGNLLRHIKL [46F_47M_49E_50V_52G_53A_54P_55F_67L_, Q9UKT9]	2.75	3.55	3.12	2.6
FECEVCGAPFTQKGNLLRHIKL [46F_47E_49E_50V_52G_53A_54P_55F_67L_, Q9UKT9]	1.65	-1.41	0.683	1.6
FKCEVCGAPFTQKGNLLRHIKL [46F_47K_49E_50V_52G_53A_54P_55F_67L_, Q9UKT9]	2.02	1.13	-1.28	1.95
LSCPICGFFCTQKGNLLRHIKL [46L_47S_49P_50I_52G_53F_54F_55C_67L_, Q9UKT9]	2.05	1.71	2.64	2.39
LCCPICGFFCTQKGNLLRHIKL [46L_47C_49P_50I_52G_53F_54F_55C_67L_, Q9UKT9]	1.09	1.75	2.77	2.39
LWCPICGFFCTQKGNLLRHIKL [46L_47W_49P_50I_52G_53F_54F_55C_67L_, Q9UKT9]	2.66	3.04	2.81	2.05
LACPICGFFCTQKGNLLRHIKL [46L_47A_49P_50I_52G_53F_54F_55C_67L_, Q9UKT9]	3.31	2.49	2.27	2.24
LGCPICGFFCTQKGNLLRHIKL [46L_47G_49P_50I_52G_53F_54F_55C_67L_, Q9UKT9]	3.27	2.15	2.31	1.94
LHCPICGFFCTQKGNLLRHIKL [46L_47H_49P_50I_52G_53F_54F_55C_67L_, Q9UKT9]	2.35	2.51	2.79	2.23
FVCNQCGAAFTQKGNLLRHIKL [46F_47V_49N_50Q_52G_53A_54A_55F_67L_, Q9UKT9]	-2.28	-0.788	-0.293	-0.146
FTCNQCGRRFTQKGNLLRHIKL [46F_47T_49N_50Q_52G_53R_54R_55F_67L_, Q9UKT9]	-2.59	-2.14	-1.95	-1.42
FHCPICGRFFTQKGNLLRHIKL [46F_47H_49P_50I_52G_53R_54F_55F_67L_, Q9UKT9]	-0.744	-1.72	-0.739	-1.66
FCCEQCGAPFTQKGNLLRHIKL [46F_47C_49E_50Q_52G_53A_54P_55F_67L_, Q9UKT9]	-0.706	-2.38	-1.75	-1.28
FCCEICGAPFTQKGNLLRHIKL [46F_47C_49E_50I_52G_53A_54P_55F_67L_, Q9UKT9]	3.63	2.99	1.57	2.05
FCCEICGADFTQKGNLLRHIKL [46F_47C_49E_50I_52G_53A_54D_55F_67L_, Q9UKT9]	0.103	-0.401	0.273	-0.00478
FKCEICGAPFTQKGNLLRHIKL [46F_47K_49E_50I_52G_53A_54P_55F_67L_, Q9UKT9]	2.99	1.73	-0.501	2.51
FSCEICGAPFTQKGNLLRHIKL [46F_47S_49E_50I_52G_53A_54P_55F_67L_, Q9UKT9]	3.54	2.69	1.29	1.99
FSCEICGADFTQKGNLLRHIKL [46F_47S_49E_50I_52G_53A_54D_55F_67L_, Q9UKT9]	0.281	-0.67	-0.225	-0.832
